# Test results published in PubChem BioAssay (NCATS).
# A number with no mark means an inactive call. Inconclusive results are not listed. Where a call stands in place of a potency, no number is given. The source made the active and inactive calls. Unless noted, calls come from the whole dose curve; as a rule, active = well fitted curve in the direction sought with a large enough effect; inconclusive = small, poorly fitted or top-dose-only effect, or another doubt; inactive = no such curve, though single readings can be large; an effect the other way counts as inactive or inconclusive.
# Key:
# [1] = molecular target: Glucagon-like peptide 1 receptor (Homo sapiens) (UniProt P43220); experiment: qHTS of GLP-1 Receptor Agonists: LOPAC Validation (AID 624148);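 note: higher luminescence signal means agonism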
# Glucagon-like peptide 1 receptor (Homo sapiens), sequence (P43220 whole entry, looked up): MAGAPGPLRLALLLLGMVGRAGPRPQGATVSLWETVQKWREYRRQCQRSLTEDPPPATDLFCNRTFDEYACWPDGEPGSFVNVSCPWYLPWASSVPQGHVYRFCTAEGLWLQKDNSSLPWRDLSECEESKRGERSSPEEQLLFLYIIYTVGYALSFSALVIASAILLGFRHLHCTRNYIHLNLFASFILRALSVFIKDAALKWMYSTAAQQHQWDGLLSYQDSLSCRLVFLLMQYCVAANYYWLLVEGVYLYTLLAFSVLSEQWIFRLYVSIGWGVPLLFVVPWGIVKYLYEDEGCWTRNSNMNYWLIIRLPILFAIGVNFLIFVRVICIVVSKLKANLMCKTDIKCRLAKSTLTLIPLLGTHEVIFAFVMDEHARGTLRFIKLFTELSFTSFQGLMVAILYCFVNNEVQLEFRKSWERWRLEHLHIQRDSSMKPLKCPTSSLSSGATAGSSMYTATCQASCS
# Outline: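 HEK293 cells stably co-expressing GLP-1R and a cAMP-responsive luciferase reporter, plated 12 hours before compound, then incubated 4-6 hr at 37 deg C. Luminescence read 12 min after detection reagent.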
# [2] = qHTS of Nrf2 Activators: LOPAC Validation (AID 624149)
# Outline: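 AREc32 cells carrying an ARE-driven firefly luciferase were grown overnight in OPTI-MEM with 5% FBS, then exposed to compounds for 24 hr at 37 deg C. Luciferase signal was read after 30 min with Steady-Glo at RT.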
# [3] = HTS Assay for Allosteric Antagonists of the Human D2 Dopamine Receptor: Hit Validation in HTRF (AID 624455);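 note: stable D1 dopamine receptor cell line scored for blocking the D1 response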
# Outline: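 Hits were examined in an HTRF assay using cells stably expressing the D1 dopamine receptor, scoring inhibition of the D1-mediated response. The preceding primary screen tracked calcium flux after an EC80 dopamine addition in force-coupled, inducible Hek293 Trex D2 cells.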
# [4] = molecular target: Arylsulfatase A (Homo sapiens) (UniProt P15289); experiment: qHTS screen for enhancers of Arylsulfatase A (ASA1): LOPAC Validation Assay (AID 720538); note: potency is the fitted concentration of half-maximal effect
# Arylsulfatase A (Homo sapiens), sequence (P15289 whole entry, looked up): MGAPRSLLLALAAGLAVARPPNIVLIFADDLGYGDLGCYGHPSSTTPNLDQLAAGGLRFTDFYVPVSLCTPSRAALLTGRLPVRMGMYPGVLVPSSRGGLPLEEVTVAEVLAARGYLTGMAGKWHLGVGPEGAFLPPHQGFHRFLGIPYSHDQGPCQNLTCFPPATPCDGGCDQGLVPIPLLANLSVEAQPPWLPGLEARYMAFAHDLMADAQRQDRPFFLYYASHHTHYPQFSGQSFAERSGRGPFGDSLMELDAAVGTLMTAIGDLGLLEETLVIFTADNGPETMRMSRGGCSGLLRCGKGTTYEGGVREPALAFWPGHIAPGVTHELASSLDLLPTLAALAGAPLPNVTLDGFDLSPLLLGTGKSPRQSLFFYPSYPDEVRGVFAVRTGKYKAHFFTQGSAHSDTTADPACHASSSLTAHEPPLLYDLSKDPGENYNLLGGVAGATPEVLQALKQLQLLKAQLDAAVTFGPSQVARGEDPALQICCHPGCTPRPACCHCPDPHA
# Outline: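 Enhancer assay in patient-derived MLD fibroblasts carrying ASA-I179S: 48 h compound exposure at 37 C, then 14 h room-temperature pNCS turnover (0.5 mM final) in lysis buffer. Read by fluorescence at 525/598 nm after NaOH stop.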
# [5] = qHTS for compounds that reverse cellular toxicity of Amyloid beta (A-beta) peptide in yeast: LOPAC Validation Assay (AID 720559)
# Outline: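 Rescue of A-beta toxicity was scored as yeast growth by 600 nm absorbance after 48 hr at 30 C with compound. Normalization used DMSO (negative) and equimolar ferric chloride plus clioquinol (positive).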
# [6] = qHTS for Activators of Parkin Expression: LOPAC Validation Assay (FLuc Reporter) (AID 720573)
# Outline: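 FLuc signal from Parkin-promoter coincidence reporter neuronal cells, normalized to DMSO and positive control (100%). Cells (1,500/well) pre-incubated 24 h, then exposed to LOPAC compounds in 7-point dose response for 24 h at 37 C, 5% CO2.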
# [7] = molecular target: T1, Hexokinase-4 (Homo sapiens) + Glucokinase regulatory protein (Homo sapiens) (UniProt P35557+Q14397); experiment: qHTS assay for inhibitors of recombinant human GCK-GKRP interaction: ADP-Glo assay (AID 743206)
# T1 sequence (P35557 whole entry, looked up): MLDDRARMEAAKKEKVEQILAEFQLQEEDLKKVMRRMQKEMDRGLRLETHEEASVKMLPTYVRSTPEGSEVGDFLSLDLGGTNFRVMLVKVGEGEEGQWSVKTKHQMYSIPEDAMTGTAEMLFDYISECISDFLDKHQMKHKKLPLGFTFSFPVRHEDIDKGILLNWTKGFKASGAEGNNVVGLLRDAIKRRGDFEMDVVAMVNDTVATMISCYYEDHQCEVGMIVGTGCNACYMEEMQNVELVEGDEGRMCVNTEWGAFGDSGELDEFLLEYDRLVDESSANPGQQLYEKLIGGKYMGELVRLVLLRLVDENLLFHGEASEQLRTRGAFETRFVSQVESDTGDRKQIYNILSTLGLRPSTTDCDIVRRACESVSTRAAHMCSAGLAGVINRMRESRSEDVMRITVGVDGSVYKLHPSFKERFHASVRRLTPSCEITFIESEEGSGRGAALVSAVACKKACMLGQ
# T1 sequence (Q14397 whole entry, looked up): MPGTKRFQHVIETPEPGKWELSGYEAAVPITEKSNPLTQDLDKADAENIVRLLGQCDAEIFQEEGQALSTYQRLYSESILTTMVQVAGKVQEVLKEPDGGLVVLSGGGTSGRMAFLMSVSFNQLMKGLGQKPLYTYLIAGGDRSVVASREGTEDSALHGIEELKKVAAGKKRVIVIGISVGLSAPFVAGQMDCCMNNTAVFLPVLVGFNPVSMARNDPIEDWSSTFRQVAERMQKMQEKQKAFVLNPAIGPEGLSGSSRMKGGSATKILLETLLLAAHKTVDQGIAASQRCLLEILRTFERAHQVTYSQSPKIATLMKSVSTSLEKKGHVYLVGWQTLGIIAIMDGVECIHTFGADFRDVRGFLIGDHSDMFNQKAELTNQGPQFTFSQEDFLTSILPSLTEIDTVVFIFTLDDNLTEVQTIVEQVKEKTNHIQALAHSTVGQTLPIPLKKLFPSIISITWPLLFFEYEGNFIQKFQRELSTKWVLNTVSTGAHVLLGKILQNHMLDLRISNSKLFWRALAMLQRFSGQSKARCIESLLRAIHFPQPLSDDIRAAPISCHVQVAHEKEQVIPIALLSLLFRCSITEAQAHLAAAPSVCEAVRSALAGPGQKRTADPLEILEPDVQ
# Outline: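 GST-GCK and FLAG-GKRP (15 nM each in the dispensed mix, with 2 uM S6P) react with 0.4 mM ATP and 5 mM glucose (final) in Hepes pH 7.6 for 60 min at room temperature. ADP is measured by ADP-Glo luminescence.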
# [8] = molecular target: T1, Hexokinase-4 (Homo sapiens) + Glucokinase regulatory protein (Homo sapiens); experiment: qHTS assay for inhibitors of recombinant human GCK-GKRP interaction: HTRF assay (AID 743207)
# Outline: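 After 60 min equilibration at room temperature with anti-FLAG XL665 and anti-GST antibodies, FRET ratio (665/615 nm, excitation 320 nm) was read. Proteins: GST-GCK and FLAG-GKRP, each 5 nM, plus 2 uM S6P, pH 7.1 buffer; GCK-free wells define minimum signal.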
# [9] = Natriuretic polypeptide receptor (hNpr1) antagonism - Pilot counterscreen GloSensor control cell line (AID 1347045; calls by dose curve; note: potency is the fitted concentration of half-maximal effect)
# Outline: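 HEK293 cells carrying the GloSensor cGMP sensor (GIP/pGS-40F) were loaded with 2% GloSensor reagent for 2 h, exposed to compounds for 30 min, and then stimulated with 50 uM sodium nitroprusside for 20 min at room temperature.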
# [10] = molecular target: Atrial natriuretic peptide receptor 1 (Homo sapiens) (UniProt P16066); experiment: Natriuretic polypeptide receptor (hNpr1) antagonism - Pilot screen (AID 1347049; calls by dose curve;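 note: agonist-evoked cGMP luminescence read 20 min after hNppA addition; potency is the fitted concentration of half-maximal effect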)
# Outline: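 HEK293 cells expressing hNpr1 and GloSensor cGMP luciferase, 1500/well, loaded with 2% GloSensor reagent 2 h, compound 30 min at room temperature; luminescence read before and 20 min after 0.1 nM hNppA stimulation.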
# [11] = molecular target: Atrial natriuretic peptide receptor 2 (Homo sapiens) (UniProt P20594); experiment: Natriuretic polypeptide receptor (hNpr2) antagonism - Pilot subtype selectivity assay (AID 1347050; calls by dose curve; note: potency is the fitted concentration of half-maximal effect)
# Outline: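 HEK293 cells expressing hNpr2 and a GloSensor cGMP luciferase sensor, 1500/well, preloaded 2 h with 2% GloSensor reagent, compound 30 min, then 1 nM hNppC for 20 min. Antagonism from luminescence after versus baseline pre-read; LOPAC in 1:5 titrations.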
# [12] = molecular target: T2, Tyrosine-protein phosphatase non-receptor type substrate 1 (Homo sapiens) + Leukocyte surface antigen CD47 (Homo sapiens) (UniProt P78324+Q08722); experiment: CD47-SIRPalpha protein protein interaction - LANCE assay qHTS validation (AID 1347057; active = well fitted curve in the direction sought with a large enough effect in the signal ratio, with a control signal flat, not every such curve was filed as active; the % refers to the signal ratio; note: series mostly up to about 38 µM)
# T2 sequence (P78324 whole entry, looked up): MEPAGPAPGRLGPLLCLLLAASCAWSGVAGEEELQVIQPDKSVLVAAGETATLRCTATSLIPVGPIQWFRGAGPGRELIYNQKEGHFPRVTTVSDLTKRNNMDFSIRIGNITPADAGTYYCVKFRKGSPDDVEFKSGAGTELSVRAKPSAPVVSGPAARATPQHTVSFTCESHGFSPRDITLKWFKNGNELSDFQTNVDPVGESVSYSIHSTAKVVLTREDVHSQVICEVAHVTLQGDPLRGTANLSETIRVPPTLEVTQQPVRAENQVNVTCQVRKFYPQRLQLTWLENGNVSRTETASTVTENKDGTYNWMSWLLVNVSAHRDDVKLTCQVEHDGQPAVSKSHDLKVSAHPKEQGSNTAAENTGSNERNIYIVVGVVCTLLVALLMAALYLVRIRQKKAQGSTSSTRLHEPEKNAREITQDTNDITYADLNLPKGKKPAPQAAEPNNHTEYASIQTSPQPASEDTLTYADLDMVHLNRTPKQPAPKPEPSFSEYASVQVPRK
# T2 sequence (Q08722 whole entry, looked up): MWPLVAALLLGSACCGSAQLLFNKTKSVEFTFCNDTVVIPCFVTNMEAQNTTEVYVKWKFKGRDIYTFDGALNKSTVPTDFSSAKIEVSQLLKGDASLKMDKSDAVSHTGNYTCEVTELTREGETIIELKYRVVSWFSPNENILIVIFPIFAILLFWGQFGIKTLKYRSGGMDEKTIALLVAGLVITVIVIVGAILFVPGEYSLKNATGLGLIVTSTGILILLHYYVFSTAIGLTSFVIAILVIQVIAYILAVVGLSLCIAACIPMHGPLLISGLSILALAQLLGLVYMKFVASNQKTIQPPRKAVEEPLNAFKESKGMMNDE
# Outline: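 First, His-tagged CD47 and Eu-labelled anti-His antibody met the compound for 30 min; next, site-specifically biotinylated SIRPalpha was added for 30 min; finally streptavidin-APC was added before reading the TR-FRET ratio.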
# [13] = molecular target: T2, Tyrosine-protein phosphatase non-receptor type substrate 1 (Homo sapiens) + Leukocyte surface antigen CD47 (Homo sapiens); experiment: CD47-SIRPalpha protein protein interaction - HTRF assay qHTS validation (AID 1347058; active = well fitted curve in the direction sought with a large enough effect in the signal ratio, not every such curve was filed as active; the % refers to the signal ratio;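 note: recombinant soluble extracellular CD47 with His tag and biotinylated SIRPalpha domains; series mostly up to about 38 µM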)
# Outline: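 TR-FRET read (Ch1/Ch2 ratio) of soluble extracellular CD47 and Avi-biotinylated SIRPalpha domains in PBS pH 7.4 with 0.05% IGEPAL; 7-point compound titration. Sequential 30 min room-temperature steps; non-biotinylated SIRPalpha as control inhibitor.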
# [14] = molecular target: T2, Tyrosine-protein phosphatase non-receptor type substrate 1 (Homo sapiens) + Leukocyte surface antigen CD47 (Homo sapiens); experiment: CD47-SIRPalpha protein protein interaction - Alpha assay qHTS validation (AID 1347059);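 note: bead proximity luminescence from CD47 binding SIRPalpha after compound preincubation with SIRPalpha; potency is the fitted concentration of half-maximal effect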
# Outline: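 Biotinylated Avi-tagged SIRPalpha (25 nM) preincubated 30 min with compound, then His-tagged CD47 (12.5 nM) added 30 min; AlphaScreen with Ni-NTA acceptor and streptavidin donor beads. PBS pH 7.4, 0.05% IGEPAL, room temperature; 7-point titrations.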
# [15] = molecular target: Parathyroid hormone/parathyroid hormone-related peptide receptor (Homo sapiens) (UniProt Q03431); experiment: qHTS for PTHR1 Agonists: Optimization Screen against the NCGC LOPAC library (AID 1347079);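 note: GloSensor cAMP luminescence in HEK-293 GP2 cells expressing human PTHR1 with IBMX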
# Parathyroid hormone/parathyroid hormone-related peptide receptor (Homo sapiens), sequence (Q03431 whole entry, looked up): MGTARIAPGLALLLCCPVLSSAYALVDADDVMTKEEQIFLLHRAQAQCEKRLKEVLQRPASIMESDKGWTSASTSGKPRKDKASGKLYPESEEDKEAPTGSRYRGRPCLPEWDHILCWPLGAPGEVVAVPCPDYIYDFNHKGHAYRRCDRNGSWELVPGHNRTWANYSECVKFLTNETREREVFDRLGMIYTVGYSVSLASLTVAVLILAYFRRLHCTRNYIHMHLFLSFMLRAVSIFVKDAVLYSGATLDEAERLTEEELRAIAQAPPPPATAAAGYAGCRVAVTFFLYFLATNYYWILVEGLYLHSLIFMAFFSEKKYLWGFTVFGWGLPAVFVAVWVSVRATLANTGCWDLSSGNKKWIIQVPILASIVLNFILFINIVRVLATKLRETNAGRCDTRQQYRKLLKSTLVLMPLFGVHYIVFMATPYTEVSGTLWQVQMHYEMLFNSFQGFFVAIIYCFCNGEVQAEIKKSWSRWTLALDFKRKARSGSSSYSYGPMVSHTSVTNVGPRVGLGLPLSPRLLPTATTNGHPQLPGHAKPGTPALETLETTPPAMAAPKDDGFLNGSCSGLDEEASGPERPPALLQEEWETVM
# Outline: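 Compounds were tested across a qHTS titration. PTHR1-expressing GP2 cells report cAMP rises via GloSensor luminescence after 1 hr compound exposure at 37C with IBMX present.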
# [16] = molecular target: Lysine-specific demethylase 5B (Homo sapiens) (UniProt Q9UGL1); experiment: Optimization screen for KDM5B Histone Demethylases FDH coupled qHTS against the LOPAC library (AID 1347166)
# Outline: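 KDM5BDeltaAP (200nM final) preincubated 10 min with compound, then 12.5uM H3K4Me3, 25uM a-ketoglutarate, ascorbate, Fe(II), NAD+ and FDH added; 50mM HEPES pH 7.5, 0.01% Tween-20. NADH fluorescence (340/450 nm) change over 30 min, room temperature.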
# [17] = Validation qHTS assay for inhibitors of Activation Induced Cytidine Deaminase (AID): UDG Counterscreen signal (AID 1347427)
# Outline: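 Counterscreen read of UDG activity (2 U/mL, 4/3x) in the FRET deamination format with AID (1 uM, 4/3x), DJC20/DJC23 substrates (250 nM, 4x), 4 h at room temperature. NaOH stop, fluorescence at 560 ex/665 em.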
# [18] = molecular target: Single-stranded DNA cytosine deaminase (Homo sapiens) (UniProt Q9GZX7); experiment: Validation qHTS assay for inhibitors of Activation Induced Cytidine Deaminase (AID): AID signal (AID 1347429)
# Single-stranded DNA cytosine deaminase (Homo sapiens), sequence (Q9GZX7 whole entry, looked up): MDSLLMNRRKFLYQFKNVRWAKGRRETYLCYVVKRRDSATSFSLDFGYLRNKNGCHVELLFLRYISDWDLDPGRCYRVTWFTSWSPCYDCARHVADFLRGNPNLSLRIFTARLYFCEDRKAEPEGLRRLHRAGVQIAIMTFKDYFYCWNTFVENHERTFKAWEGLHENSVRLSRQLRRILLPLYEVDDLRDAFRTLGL
# Outline: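 AID and UDG were combined and compounds added at final up to 114 uM, then DJC20/DJC23 FRET substrate was added for 4 hr at room temperature. NaOH was then added for 30 min before fluorescence was read at 540/590 nm.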
# [19] = Primary qHTS for inhibitors of La Crosse Virus (LACV) - induced cell death in SH-SY5Y cells (AID 1508616);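 note: top concentration of the series differs between compounds; higher means more rescue of cells from virus-induced death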
# Outline: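 Luminescent ATP readout (ATPLite 1step, 5 min room temperature) measured rescue from LACV-induced death after 6 days of infection at 0.01 MOI; normalized to infected DMSO wells and uninfected DMSO wells.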
# [20] = Cell Viability qHTS for small molecule stabilizers of the endoplasmic reticulum resident proteome (AID 1508629); settings: cell viability counter-screen, 100 nM thapsigargin for final 4 h;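 note: human SH-SY5Y neuroblastoma cells carrying the GLuc-SERCaMP reporter; compound exposure about 46 h in total before the viability read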
# Papain (Carica papaya) = Papain (Carica papaya) (UniProt P00784); experiment: Primary qHTS assay for inhibitors of the protease papain (AID 1645873);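 note: papain turnover of Z-FR-AMC read as the AMC fluorescence gain over 10 min; series mostly up to about 50 µM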
# Papain (Carica papaya), sequence (P00784 whole entry, looked up): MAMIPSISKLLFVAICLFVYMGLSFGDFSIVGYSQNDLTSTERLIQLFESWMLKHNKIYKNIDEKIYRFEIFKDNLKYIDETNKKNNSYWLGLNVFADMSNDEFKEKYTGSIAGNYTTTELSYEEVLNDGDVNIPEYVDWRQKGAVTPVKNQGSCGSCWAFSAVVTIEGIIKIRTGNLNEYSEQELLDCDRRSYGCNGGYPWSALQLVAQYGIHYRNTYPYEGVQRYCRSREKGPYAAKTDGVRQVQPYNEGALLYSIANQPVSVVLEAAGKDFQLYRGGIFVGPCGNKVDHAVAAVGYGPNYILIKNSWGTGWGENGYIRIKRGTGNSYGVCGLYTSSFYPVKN
# [21] = molecular target: Metallo-beta-lactamase type 2 (Klebsiella pneumoniae) (UniProt C7C422); experiment: qHTS to identify inhibitors of the New Delhi Metallo-beta-lactamase (NDM): assay validation screen against the NCATS LOPAC Collection (AID 1794843); note: series mostly up to about 38 µM
# Metallo-beta-lactamase type 2 (Klebsiella pneumoniae), sequence (C7C422 whole entry, looked up): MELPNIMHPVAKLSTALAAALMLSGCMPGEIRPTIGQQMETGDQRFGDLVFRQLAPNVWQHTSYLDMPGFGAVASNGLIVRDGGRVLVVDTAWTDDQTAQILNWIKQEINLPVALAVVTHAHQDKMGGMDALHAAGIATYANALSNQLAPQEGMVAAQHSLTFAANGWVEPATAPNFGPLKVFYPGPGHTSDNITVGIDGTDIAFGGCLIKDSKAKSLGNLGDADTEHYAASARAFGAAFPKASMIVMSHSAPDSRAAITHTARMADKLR
# Outline: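 Absorbance at 485 nm from nitrocefin turnover (50 uM solution added), read at plateau, gives the read-out. Compounds in DMSO were incubated first with 2 nM final NDM-1 in pH 7.0 HEPES buffer containing 1 uM ZnSO4 and 0.01% Tween20.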
# [22] = molecular target: Glutathione peroxidase 1 (Homo sapiens) (UniProt P07203); experiment: Primary qHTS Assay for Inhibitors of Recombinant Selenoprotein Glutathione Peroxidase 1 (GPX1) (AID 1845191); note: nearly all actives have a fitted effect of over 65% in size
# Glutathione peroxidase 1 (Homo sapiens), sequence (P07203 whole entry, looked up): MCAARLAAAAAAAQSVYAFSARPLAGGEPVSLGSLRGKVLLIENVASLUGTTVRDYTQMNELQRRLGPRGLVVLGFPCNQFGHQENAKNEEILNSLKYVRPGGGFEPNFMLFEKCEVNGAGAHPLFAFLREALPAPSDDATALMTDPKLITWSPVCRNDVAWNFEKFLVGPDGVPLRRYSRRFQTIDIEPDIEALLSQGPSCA
# Outline: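 GR-coupled assay: compounds preincubated 30 min at room temperature with GPX1, then reaction started with CHP; final 10 nM GPX1, 1 mM GSH, 0.5 mM CHP, 0.5 mM NADPH, 100 nM GR, 0.01% BSA, pH 7.5 Tris buffer. NADPH fluorescence (340/450 nm) read at 0 and 15 min.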
# [23] = molecular target: Phospholipid hydroperoxide glutathione peroxidase GPX4 (Homo sapiens) (UniProt P36969); experiment: Primary qHTS Assay for Inhibitors of Recombinant Selenoprotein Glutathione Peroxidase 4 (GPX4) (AID 1845192); settings: outcome: dose series up to 50 µM unless noted; note: nearly all actives have a fitted effect of over 65% in size
# Phospholipid hydroperoxide glutathione peroxidase GPX4 (Homo sapiens), sequence (P36969 whole entry, looked up): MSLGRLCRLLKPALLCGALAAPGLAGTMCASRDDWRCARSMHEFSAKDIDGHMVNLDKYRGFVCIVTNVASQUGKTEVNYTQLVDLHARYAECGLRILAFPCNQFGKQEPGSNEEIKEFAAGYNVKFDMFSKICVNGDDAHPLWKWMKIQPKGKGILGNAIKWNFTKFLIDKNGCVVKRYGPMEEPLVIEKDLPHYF
# Outline: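 GR-coupled assay: recombinant GPX4 preincubated 30 min with compound at room temperature; final 200 nM GPX4, 1 mM GSH, 0.5 mM cumene hydroperoxide, 0.5 mM NADPH, 100 nM GR, 0.01% BSA, pH 7.5 Tris. NADPH fluorescence (340/450 nm) read at 0 and 15 min.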
smiles,measurement,setting,value
O=C1c2ccccc2C(=O)c2c(NCCc3ccc(O)cc3)ccc(NCCc3ccc(O)cc3)c21,outcome,[1],inactive
same,outcome,[2],inactive
same,outcome,[3],inactive
same,Potency,[4],9.53 µM (active)
same,outcome,[5],inactive
same,Potency,[6],inactive
same,outcome,[7],inactive
same,outcome,[8],inactive
same,Potency,[9],11.7 µM (active)
same,Potency,[10],12 µM (active)
same,Potency,[11],13.1 µM (active)
same,outcome,[12],inactive
same,outcome,[13],inactive
same,Potency,[14],1.85 µM (active)
same,outcome,[15],inactive
same,outcome,[16],inactive
same,outcome,[17],inactive
same,Potency,[18],inactive
same,outcome,[19],inactive
same,max response,[20],-20.2%
same,Potency,Papain (Carica papaya),inactive
same,Potency,[21],inactive
same,Potency,[22],inactive
same,Potency,[23],inactive
